Source: PubChem BioAssay
Shown are actives, neighbours in structure and some others; about 3.4% of the full set was active somewhere.
MITF primary: inhibitors of human MITF; inhibition, % at 2.6 µM; AlphaScreen MITF homodimerization, bead proximity signal; AID 1259374; actives 0.91% (n = 650,000); O75030; in the data active = inhibition above about 50%;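 note: 0% = vehicle wells with protein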
FBW7 activator: activators of human E3 ligase FBW7; AlphaScreen FBW7–phospho-cyclin E peptide binding, activator screen; actives 0.13% (n = 650,000); normalized activity (activation), % at 26.1 µM; in the data active = normalized activity above about 1.9%;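 note: purified mutant Fbw7 with reduced substrate affinity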
TEAD-YAP inh: TEAD-YAP interaction inhibition; HEK-TIYL cells, TEAD-Gal4/YAP UAS-luciferase luminescence; inhibition, % at 9.12 µM; actives 1.4% (n = 640,000); in the data active = inhibition above about 32%;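 note: 0% = median of test compound wells and 100% = reference inhibitor wells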
GPR151 ag: activates the human receptor GPR151. Q8TDV0. PathHunter beta-arrestin GPR151 cells, luminescence. activation, % at 11.2 µM. actives 1% (n = 650,000). AID 1508602; in the data active = activation above about 4.9%;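 note: 0% = median of compound wells and 100% = cells with positive control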
Target sequence (Q8TDV0 whole entry, looked up): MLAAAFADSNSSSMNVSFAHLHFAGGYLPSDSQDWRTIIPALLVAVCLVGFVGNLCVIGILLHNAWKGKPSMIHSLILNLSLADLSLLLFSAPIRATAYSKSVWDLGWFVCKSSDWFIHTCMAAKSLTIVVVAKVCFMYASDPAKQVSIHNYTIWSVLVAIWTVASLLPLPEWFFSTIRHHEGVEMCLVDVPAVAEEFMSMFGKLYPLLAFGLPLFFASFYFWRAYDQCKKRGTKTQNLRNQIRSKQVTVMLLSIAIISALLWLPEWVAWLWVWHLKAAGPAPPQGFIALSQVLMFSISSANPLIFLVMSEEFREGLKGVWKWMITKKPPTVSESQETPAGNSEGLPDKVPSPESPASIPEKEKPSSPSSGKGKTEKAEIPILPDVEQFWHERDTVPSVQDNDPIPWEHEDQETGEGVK
MITF confirm: human MITF inhibition, confirmation | actives 16% (n = 4,700) | inhibition, % at 2.6 µM | AlphaScreen MITF homodimerization, biotin/His-MITF beads | shares compounds with MITF primary;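 active = inhibition above a cutoff derived from the DMSO control wells, cut at about 28% in these data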;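 note: 0% = MITF dimer wells with DMSO only; inhibitors lower the bead chemiluminescence by keeping MITF from dimerizing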
AS interf DR: optically interferes with AlphaScreen signal in dose response; shares compounds with MITF primary; AlphaScreen optical interference counterscreen, cell-free; IC50, µM; actives 6% (n = 480); AID 1259373; call rule not given here
AlphaScreen intf2: counter-screen: compounds optically interfering with AlphaScreen; shares compounds with MITF primary; LysRS AlphaScreen counterscreen, signal interference, triplicate; inhibition, % at 2.6 µM; actives 7.6% (n = 4,700); AID 1259376;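 active = inhibition above a cutoff derived from the DMSO control wells, cut at about 30% in these data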
* hit, by the source's call; . = no result given.

SMILES	MITF primary	FBW7 activator	TEAD-YAP inh	GPR151 ag	MITF confirm	AlphaScreen intf2	others
COC(=O)COC(=O)c1sc(=S)n(C)c1C	8.3	0.0	4.7	0.0	.	.
Cc1ccc(-c2nnc(Nc3ccccc3)c3ccccc23)cc1S(=O)(=O)N1CCOCC1	-11.2	0.1	2.6	1.7	.	.
CCOc1ccccc1Nc1nncc(=O)[nH]1	-2.9	-0.1	11.2	-0.1	.	.
c1ccc(-c2ccccc2OCCCN2CCOCC2)cc1	90.7*	0.5	2.5	-1.0	20.2	20.2
c1ccc(CCCN2CCN(Cc3cccnc3)CC2)cc1	83.4*	0.1	-1.9	-2.3	18.8	19.4
O=[N+]([O-])c1ccc(CN2CCN(C3CCCC3)CC2)cc1	60.8*	-0.1	-2.9	-0.6	1.1	-3.8
Cc1cc(Br)ccc1OCCn1cncn1	68.1*	0.0	3.0	1.6	9.4	11.9
Cn1c(NCc2ccncc2)nc2ccccc21	-22.3	0.0	-4.4	0.0	.	.
CCc1ccc(C(=O)Nc2ccc(I)cn2)cc1	-8.2	0.0	-54.8	0.5	.	.
O=C(O)/C=C/C(=O)Nc1ccc(SC(F)F)cc1	55.9*	-0.1	1.3	-0.8	-0.1	-10.1
Cc1cn2cc(C(=O)N3CC(C)OC(C)C3)nc2s1 (stereo unspecified)	26.2	0.2	-1.2	1.1	.	.
Cc1cc2ccccc2n1CCNC(=O)c1c(F)cccc1F	3.5	0.1	-6.2	-0.4	.	.
CCOC(=O)c1ccc(N2C(=O)C(=O)/C(=C(\O)c3ccc(OC)cc3)C2c2ccccc2[N+](=O)[O-])cc1 (stereo unspecified)	52.2*	0.4	-20.2	-4.9	12.3	11.2
Cc1nc2ccccn2c1C(=O)NCc1ccc2c(c1)OCO2	13.6	0.9	6.3	0.0	.	.
Clc1cc2c(c3ncccc13)OCN(CC1CCCO1)C2 (stereo unspecified)	87.9*	-1.1	21.1	-0.3	100.1*	100.6*
CCOC(=O)C1(CC2CC2)CCN(S(=O)(=O)c2ccc(F)c(Cl)c2)CC1	-3.0	-0.2	-7.1	0.5	.	.
CCN1CCN(C2CCN(Cc3ccc(OC)c(OC)c3OC)CC2)CC1	60.7*	0.0	2.5	-0.7	-13.4	-7.1
Cc1cc(C)cc(-n2c(SCC(=O)Nc3nccs3)nnc2-c2cccnc2)c1	57.5*	-0.1	-13.3	0.7	2.3	14.7
COc1cc(OC)cc(C(=O)N2CCN(C3CCCCCC3)CC2)c1	59.1*	0.0	-0.4	2.0	-0.2	11.6
CC(C(=O)N(C)Cc1ccccc1)N1CCN(C/C=C/c2ccccc2)CC1 (stereo unspecified)	59.1*	-0.3	-5.2	-1.1	9.1	16.2
COc1ccc(CN2CCN(C3CCCC(C)C3)CC2)c(OC)c1OC (stereo unspecified)	53.7*	0.0	-5.6	2.5	9.0	13.1
Fc1ccccc1C1CCN(Cc2ccncc2)CC1	70.0*	-0.2	2.8	-0.3	4.8	12.3
Cn1/c(=N\N=C\c2cccc([N+](=O)[O-])c2)sc2ccccc21	-4.7	-0.2	-12.5	-0.1	.	.
COc1ccc(NS(=O)(=O)c2ccc3c(c2)OCCO3)c(OC)c1	84.7*	0.0	9.0	0.5	-1.8	-1.7
O=C(Nc1ccc(S(=O)(=O)N2CCCCC2c2cccnc2)cc1)c1ccccc1 (stereo unspecified)	-2.2	-0.1	8.4	-0.5	.	.
SMILES	MITF primary	FBW7 activator	TEAD-YAP inh	GPR151 ag	MITF confirm	AlphaScreen intf2	others
COC1(OC)N=C(N)C2(C#N)C(c3ccc(C)cc3)C12C#N (stereo unspecified)	55.0*	-0.1	5.5	-0.1	-2.3	5.5
O=C(NCc1cccnc1)c1cc2ccccc2o1	51.5*	0.5	-14.5	0.7	-4.6	-2.5
COc1ccc(CN2CCN(Cc3cccnc3)CC2)c(OC)c1OC	81.3*	0.3	3.9	0.6	12.3	13.8
CCCN1CCC(N2CCN(S(C)(=O)=O)CC2)CC1	68.0*	0.0	-2.6	-0.8	1.8	15.9
CCOC(=O)C1CCCN(c2c(NCCN3CCCC3)c(=O)c2=O)C1 (stereo unspecified)	-9.1	-0.1	2.6	-0.3	.	.
O=C(Cn1ncc2ccccc21)Nc1ccccc1Br	15.7	0.6	-4.2	-2.5	.	.
O=C(OCCOc1ccc(Br)cc1)c1cccnc1Cl	-5.8	0.0	3.7	0.8	.	.
CCCN1C(=O)/C(=C2\SC(=S)N(NC(=O)c3ccccc3O)C2=O)c2ccccc21	11.9	0.4	2.3	2.4	.	.
COc1ccc(-c2n[nH]c(=S)n2/N=C/c2cc(OC)ccc2OC)cc1	55.2*	0.1	9.8	0.6	-13.6	6.1
Cc1ccc(C(=O)COC(=O)CN2C(=O)C3C4CCC(C4)C3C2=O)cc1[N+](=O)[O-] (stereo unspecified)	-14.4	-0.1	-6.7	-0.6	.	.
Cc1nc(-c2cccc(C(F)(F)F)c2)cc(N2CCC3(CC2)OCCO3)n1	-3.8	-0.2	-2.2	-0.9	.	.
Fc1cccc(CN2CCN(Cc3cccc4ccccc34)CC2)c1	86.2*	0.0	-2.6	-0.1	4.9	19.0
CCOc1ccccc1N(C)C(=O)c1nn(-c2ccc(OC)cc2)c(=O)c2ccccc12	3.0	-0.2	6.8	-0.5	.	.
O=C(c1ccc(S(=O)(=O)N2CCCCC2)cc1)n1nnc2ccccc21	-3.6	0.1	-1.6	-0.1	.	.
O=C(NNC(=S)NCc1ccc(Cl)cc1)c1ccccn1	112.2*	-0.8	0.7	4.3	102.3*	100.2*
N#Cc1ccccc1NC(=O)CN1CCN(Cc2ccccc2)CC1	60.1*	0.2	-5.6	-1.3	4.3	-0.4
CCOC(=O)CSc1nnc(CN2C(=O)c3cccc4cccc(c34)C2=O)n1-c1ccccc1	11.2	0.1	7.5	-1.1	.	.
COc1ccccc1Nc1c(-c2ccc(C)c(C)c2)c(=O)c1=O	15.7	0.6	-10.0	0.3	.	.
O=S(=O)(c1ccc(F)cc1)N1CCN(Cc2c(F)cccc2F)CC1	77.3*	0.2	8.6	0.3	16.1	-2.7
COc1ccc(/C=N/NC(=O)c2cc(-c3cccn3C)n[nH]2)cc1OC	77.9*	2.1*	6.3	-0.7	-5.6	16.6
Cc1ccc(O)c(N/C=C/C(=O)c2ccc(F)cc2)c1	12.9	-0.1	-57.4	-0.8	.	.
CC(=O)c1cccc(NC(=O)CCCn2nc([N+](=O)[O-])c(Br)c2C)c1	-5.6	0.1	-1.0	-0.8	.	.
C=CCN(CC=C)C(=O)COc1ccc(Cl)cc1	13.8	0.2	-1.4	-1.2	.	.
